# Columns and labels:
# [1] = molecular target: T1, Aspartate--tRNA(Asp/Asn) ligase (Mycobacterium tuberculosis (strain ATCC 25618 / H37Rv)) (UniProt P9WFW3); test: Assay for Asp RNA synthetase-1 from Mycobacterium tuberculosis; type: functional; set-up: scale not given: direction of the effect not stated beside the values; settings: 30 µM; further: in the data most compounds retested in dose-response had high values
# T1 sequence (whole entry): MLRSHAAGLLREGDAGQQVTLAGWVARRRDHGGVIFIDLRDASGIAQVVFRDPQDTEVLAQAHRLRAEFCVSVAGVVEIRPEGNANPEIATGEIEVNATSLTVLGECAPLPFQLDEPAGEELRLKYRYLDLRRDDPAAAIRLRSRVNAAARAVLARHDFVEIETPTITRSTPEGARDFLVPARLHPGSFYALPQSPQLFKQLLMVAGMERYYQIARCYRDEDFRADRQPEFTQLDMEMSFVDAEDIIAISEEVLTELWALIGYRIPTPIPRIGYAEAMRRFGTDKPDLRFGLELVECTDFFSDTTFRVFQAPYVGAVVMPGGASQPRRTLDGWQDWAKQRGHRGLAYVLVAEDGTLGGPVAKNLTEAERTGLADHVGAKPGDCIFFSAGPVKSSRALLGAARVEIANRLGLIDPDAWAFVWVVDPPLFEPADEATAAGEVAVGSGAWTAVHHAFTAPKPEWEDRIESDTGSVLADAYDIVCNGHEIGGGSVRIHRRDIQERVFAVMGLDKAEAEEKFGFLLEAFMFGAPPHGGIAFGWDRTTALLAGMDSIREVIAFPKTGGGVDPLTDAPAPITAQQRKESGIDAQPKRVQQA
# [2] = molecular target: Shiga toxin 2 (Escherichia coli O157:H7) (UniProt P09385+P09386); test: E. coli 0.157:H7 Shiga Toxin SOP - stx2 screening assay; type: functional; set-up: scale not given: direction of the effect not stated beside the values; settings: 30 µM
Compound,Percent Effect [1] [%],Percent Effect [2] [%]
O=C(NCCNc1ncccn1)Nc1cc(C(F)(F)F)c[nH]c1=O,-1.25,3.13
FC1(F)CCN(Cc2ccccn2)CC12CCN(c1cccnc1)C2 (stereo not drawn),1.08,-6.96
O=C(Nc1nncs1)NC1CCc2ccccc21 (stereo not drawn),1.46,-33.6
CNC(=O)[C@H]1CCS(=O)(=O)[C@@H]2CN(Cc3ccc(OC)cc3)C[C@H]12,-0.605,3.61
COC(=O)c1ccc(N2CCN(CCC#N)C(C)C2)cc1 (stereo not drawn),2.13,37.7
COCCn1c2c(ccc1=O)CC(NS(C)(=O)=O)CC2 (stereo not drawn),2.72,-20.6
Cc1c[nH]c(CN(C)C(=O)C2CC(=O)N(Cc3ccncc3)C2)n1 (stereo not drawn),2.33,-32.5
Brc1cc2c(cc1CN1CCC(N3CCCCC3)CC1)OCCO2,-2.09,-51.2
COc1ccnc(C(=O)N2CCCC(c3noc(C)n3)C2)c1 (stereo not drawn),0.885,1.38
CCNc1cc2c(nn1)CCN(C(=O)c1ccc(NC3CC3)nc1)C2,-0.723,2.8
CC(C)c1nnc2n1CCN(CC(=O)Nc1nncs1)C2,-2.1,10
Cc1cnn(CC2CCCN2C(=O)c2ccc(OC(C)C)nc2)c1 (stereo not drawn),-4.48,-35
CN(C)CC1CN(c2cnc3ccccc3n2)CCO1 (stereo not drawn),-3.4,-17.5
N#Cc1c(F)cccc1N1CCN(S(=O)(=O)c2cccs2)CC1,4.83,-12.3
CN(C)CC1CN(c2ccc(C#N)cn2)CCO1 (stereo not drawn),0.899,22.4
Cc1noc(CN2CCN(Cc3cccs3)CC2)n1,-1.85,1.32
COCCN(Cc1ccoc1)C(=O)c1cccnc1SC,1.65,-0.408
Cc1[nH]/c(=N\C(=O)c2csc(NCC(C)C)n2)sc1C,0.43,12
Cc1ccc(S(=O)(=O)N2CCC3(CC(C(=O)NCC4CC4)=NO3)C2)cc1 (stereo not drawn),10.8,14.7
Cc1c(O)oc(-c2ccc(Br)cc2)nc1=O,-1.84,-45.4
COCCNS(=O)(=O)c1ccc2c(c1)CCN(C(=O)c1cncn1C)C2,0.891,-23.1
NC(=O)NCC(=O)N1C[C@H]2CC[C@@H]1CN(C1Cc3ccccc3C1)C2,6.33,-7
Cc1ccsc1CN(C)Cc1nc2c(cnn2C)c(=O)[nH]1,-2.46,-6.66
CCc1ccccc1-n1nnc(C(=O)O)c1-c1ccccn1,6.47,-3.21
Cc1cccc(COC[C@]23COC[C@H]2CN(C(=O)c2ccsc2)C3)n1,1.56,7.59

Compound,Percent Effect [1] [%],Percent Effect [2] [%]
CN1CCCC(Cc2cncc(C(=O)NCC3CC3)c2)C1 (stereo not drawn),-1.03,2.18
CC1CCN(S(=O)(=O)c2cccn(CC(=O)NC3CCCC3)c2=O)CC1,-2.16,1.09
CCOCCOC(C)C(=O)NCc1cn2cc(Br)ccc2n1 (stereo not drawn),1.62,-14.8
Cc1ccccc1C(=O)NCc1ccc(N2CCNC(=O)C2)c(F)c1,-0.569,0.0326
Cc1ccc(SCC2CNc3nc4ccccc4c(=O)n32)c(C)c1 (stereo not drawn),0.0228,9.77
CCCNC(=O)C(C)n1cc(Br)cn1 (stereo not drawn),5.47,-46.7
COCC(=O)N1CCC(c2nc3ccc(-c4ccccc4)cn3n2)CC1,-2.8,-19.6
Cc1ccc(-c2nc(CN3CCCC(Cn4cncn4)C3)no2)cc1 (stereo not drawn),1.64,-11.2
CCOc1ccc(C2CC(=O)Nc3c2c(=O)nc2sccn32)cc1 (stereo not drawn),0.813,-16.9
CCc1ccc(CN2C[C@@H]3OCCN(c4ccnc(N(C)C)n4)[C@@H]3C2)o1,-6.22,-25.6
C[C@H]1CN(Cc2cnn(C)c2)C[C@@]12CCN(Cc1cccnc1)C2=O,-2.89,-10.2
CCc1nc(C2CCCN2Cc2nc3ccccc3o2)no1 (stereo not drawn),-0.404,9.5
Cc1n[nH]c(C)c1C1CCCN1C(=O)CNC(=O)C(C)(C)C (stereo not drawn),1.09,-19.5
CCN1CCN(c2ccc(F)cc2C(C)NCc2ccncc2)CC1 (stereo not drawn),-0.494,14.3
COC(=O)c1ccoc1COC(=O)CCc1ccc(OC)c(OC)c1,-3.44,0.432
N#Cc1ccc(CNCC2CCN(CCO)CC2)cc1,5.92,-29.9
COc1ccc(-n2nnc(C(=O)NC(C)C)c2C2CC2)cc1,-4.62,10.4
CCOCC1CN(C(=O)c2ccncc2)Cc2nn(C)cc21 (stereo not drawn),4.25,-22.5
CN(Cc1cnn(C)c1)C(=O)c1ccc(=O)n(C)n1,-3.08,-8.81
CN(C)C(=O)CNC(=O)Nc1cccc(Cl)c1SC(F)F,4.9,-5.26
CC(C)S(=O)(=O)NCC1CCCN(C(=O)c2ccc3c(c2)CCC3)C1 (stereo not drawn),6.5,1.33
CC(C)Oc1cc(N2CCC(N3CCC(O)CC3)CC2)nc(N)n1,-2.8,2.73
COc1cccc(CNC(=O)CC2CSc3ncc(C)c(=O)n32)c1 (stereo not drawn),1.5,6.98
CCOCCN1CCN(Cc2cccc(C(=O)N(C)C)c2)CC1,-3.67,-26.9
CC(=O)N(Cc1noc(C)n1)C1CCN(Cc2ccccc2C#N)C1 (stereo not drawn),2.26,-3.66

Compound,Percent Effect [1] [%],Percent Effect [2] [%]
CNC(=O)c1ccc(CN2CCC(N(C)Cc3noc(C)n3)C2)cc1 (stereo not drawn),-0.577,7.96
CC(C)c1noc(C(C)N2CCN(Cc3ccco3)CC2)n1 (stereo not drawn),0.141,13.9
CC(C)CC(CNC(=O)NCc1cc[nH]n1)N1CCOCC1 (stereo not drawn),-6.68,-30.7
NCc1cn(-c2ccccc2C(=O)NCc2ccccc2)cn1,-1.51,-5.86
CCN(CCNC(=O)c1ccccc1Br)C1CC1,-1.24,9.65
Cc1nc(COC[C@]23COC[C@H]2CN(Cc2ccoc2)C3)cs1,-0.55,4.86
Cc1cc(N2CCC(CC(N)=O)CC2)nc(-c2ccncc2)n1,6.11,0.525
Cc1cnn(CC2CN(Cc3nc(-c4ccoc4)no3)CCO2)c1 (stereo not drawn),-3.63,24
Cc1nc[nH]c1CN1C[C@@H]2CC[C@H](C1)N(C(=O)CCNS(C)(=O)=O)C2,-4.9,-0.862
Cc1ccc2c(c1)c(CNC(=O)C1CC(=O)N(C3CCCC3)C1)nn2C (stereo not drawn),4.05,-18
OC(CN1CCCCCCC1)c1ccc(F)cc1 (stereo not drawn),-2.26,10.8
CCc1ccc(S(=O)(=O)N2CCC3(CC(C(=O)NC)=NO3)C2)cc1 (stereo not drawn),-3.62,-7.42
O=C(NCC(=O)N1CCc2ccccc2C1)c1ccoc1,1.62,-10.2
CC(C)Cc1nc(OCC(=O)O)c(C#N)c2c1CCC2,0.639,-5.61
O=C(c1ccncc1F)N1CCc2ncnc(-c3ccncc3)c2CC1,3.59,-0.901
COCc1nc(N(C)C)ncc1C(=O)Nc1ccn(C)n1,-1.07,-19.2
CCO[C@@H]1CCN(C(=O)c2cscn2)[C@@H]1Cc1cnn(C)c1,-2.13,1.75
COc1ccc(CNC2CCCN(Cc3noc(C)n3)C2)cc1F (stereo not drawn),1.37,6.55
Cc1ccc(N2CCCC(NCc3ccsc3)C2)nn1 (stereo not drawn),4.57,10.6
CN1CCN(Cc2cccnc2)C2(CCN(c3ncc(F)cn3)C2)C1=O (stereo not drawn),4.87,-19.6
CC1=Nc2c(c(=O)[nH]n2C(C)C)C(c2cccs2)S1 (stereo not drawn),7.78,5.29
COc1ccc(F)cc1C(C)NC(=O)Nc1nnc(C)s1 (stereo not drawn),-0.889,15.6
Cc1c[nH]c(CN(C)c2nc(C3CCCC3)nc3c2cnn3C)n1,0.0557,-4.38
OC[C@H]1CC[C@]2(CC1)CN(Cc1ccccn1)Cc1ccccc1O2,0.104,2.28

# Source: ChEMBL document CHEMBL3988442, “University of Dundee, Small-Polar-MMV Screening Library” (2021)
